# Measurements published in paper PMC4552634, “A New Set of Chemical Starting Points with Plasmodium falciparum Transmission-Blocking Potential for Antimalarial Drug Discovery” (PLoS ONE, 2015).
# In all, about 13,000 compounds went through this assay and about 3,200 (25%) showed an effect of 50% or more. The list shows a part of the results.
# System: P. falciparum stage V gametocytes
# Design: BacTiter-Glo ATP luminescence viability of purified stage V gametocytes in 384-well plates, per cent inhibition versus DMSO
# Conditions: 48 h, 5 µM; inhibitor
row,Structure (SMILES),% Inhibition
1,COc1cc(Nc2ncc3c(C)nc(-c4cc5ccccc5[nH]4)n3n2)cc(OC)c1OC [TCMDC-138905],5.084%
2,COc1cccc(CNC(=O)NC2CCN(c3ccnc(Nc4cc(OC)c(OC)c(OC)c4)n3)C2)c1 (stereo not drawn) [TCMDC-133628],38.97%
3,O=C1CCCN1CCCNCc1cccc(-c2cccc(-c3nc4ccc(F)cc4[nH]3)c2)c1 [TCMDC-132765],-41.49%
4,CC1CCCN(C(=O)c2cc(-c3ccccn3)nc3c(Cl)cccc23)C1 (stereo not shown) [TCMDC-125218],20.47%
5,O=C(c1ccccc1)C1CC1CN1CC=C(c2c[nH]c3ccccc23)CC1 (stereo not shown) [TCMDC-136771],-5.765%
6,Nc1c(Cl)cc(C(O)CNCCCCCOCCCc2ccc(O)c3ncccc23)cc1Cl (stereo not drawn) [TCMDC-132088],115.2%
7,O=[N+]([O-])c1ccc(NC(=NCCOc2ccccc2)Nc2ccccc2Br)c(O)c1 [TCMDC-139982],18.66%
8,C=C[C@]1(C)C[C@@H](OC(=O)c2cncn(COC)c2=O)[C@]2(C)[C@H](C)CC[C@]3(CCC(=O)[C@H]32)[C@@H](C)[C@@H]1O [TCMDC-141314],6.014%
9,CCCCNCc1cc(Cl)c2ccccc2c1O [TCMDC-137599],77.6%
10,COc1ccc(NC(=O)/C=C/c2cc(F)cc(C(F)(F)F)c2)cc1OCCN(C(C)C)C(C)C [TCMDC-140669],-66.83%
11,CC1CC(C)CN(CC(O)CNC(=O)Nc2ccc(Br)cc2)C1 (stereo not drawn) [TCMDC-134636],5.991%
12,CCc1ccc(C2CCN(CCCCNC(=O)c3ccc(NC(=O)c4ccc(Cl)cc4)cc3)CC2)c(OCC(=O)OC)c1 [TCMDC-138707],40.9%
13,CCNc1cc(C(=O)N[C@@H](Cc2ccccc2)[C@H](O)CNC(C)(C)Cc2cccc(OC)c2)cc(N2CCCC2=O)c1 [TCMDC-134574],1.402%
14,Nc1ccc2nc(C=Cc3ccc(Cl)cc3)[nH]c2c1 [TCMDC-123608],-19.77%
15,CC1CCCCC1N(C)C1CCN(CCCNC(=O)C=Cc2cccc(C(F)(F)F)c2)CC1 (stereo not shown) [TCMDC-124443],53.92%
16,COc1ccc2c(c1)[nH]c1c(/C=C/c3ccc([N+](=O)[O-])cc3)nccc12 [TCMDC-125486],8.204%
17,Cc1cc(CNCCCCCCNCc2ccc(-c3ccccc3)cc2)ccc1O [TCMDC-140412],99.09%
18,Cc1ccc2c(Cc3cnc(N)nc3N)cc(C)c(N)c2n1 [TCMDC-137878],-11.15%
19,CN1CCN(Cc2nc(-c3ccc4c(Nc5ccc(F)c(O)c5)ccnc4c3)cs2)CC1 [TCMDC-138439],95.29%
